Test results: PubChem BioAssay (EPA / NIEHS)
The source made the active and inactive calls. The calls were made as follows: active = hit-call score of the fitted dose curve at least 0.9, where 1 is the maximum; inactive = score below 0.9.

Experiment: CCTE_Padilla_ZF_Score.General: CCTE's 144 Hour Post-fertilization zebrafish Assay Score for General Malformation, Padilla Lab (AID 2284411)
Method in brief: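 Malformation, death and hatching were scored at 6 dpf by two blinded observers under a stereo microscope. Embryos were dosed singly from 6-8 hpf in sealed plates of 10% Hanks' at 26C and rinsed on 5 dpf; DMSO baseline.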

SMILES | AC50 | outcome
CC(C)(C)C(=O)CC(=O)C(F)(F)C(F)(F)C(F)(F)F | 26.4 µM (active) | –
C=CC(=O)OCC(F)(F)C(F)(F)C(F)(F)C(F)(F)COC(=O)C=C | – | inactive
O=C(O)C(F)(F)C(F)(F)C(F)F | – | inactive
Cc1ccc(S(=O)(=O)OCC(F)(F)C(F)(F)C(F)(F)C(F)(F)C(F)(F)C(F)F)cc1 | 8.85 µM (active) | –
O=C(Cl)C(F)(F)C(F)(F)C(F)(F)C(F)(F)C(F)(F)C(F)(F)C(F)(F)C(F)(F)F | 11.4 µM (active) | –
FC(F)(I)C(F)(F)C(F)(F)C(F)(F)I | 24.3 µM (active) | –
FC(F)(F)C(F)(F)C(F)(F)C(F)(F)C(F)(F)C(F)(F)CCS | – | inactive
Oc1ccc(Nc2ccccc2)cc1 | – | inactive
CCCCCCC(C)OC(=O)CCCCC(=O)OC(C)CCCCCC (stereo not given) | – | inactive

Experiment: CCTE_Padilla_ZF_Score.Tail: CCTE's 144 Hour Post-fertilization zebrafish Assay Score for Tail Malformation, Padilla Lab (AID 2284414)
Method in brief: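 Tail malformations were scored at 6 dpf by two blinded assessors under a stereo microscope. Chorionated embryos had been exposed from 6-8 hpf in sealed wells of 10% Hanks' at 26 C, then rinsed free of chemical at 5 dpf.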

SMILES | outcome | AC50
O=P(O)(O)OCCC(F)(F)C(F)(F)C(F)(F)C(F)(F)C(F)(F)C(F)(F)F | inactive | –
NC(=O)C(F)(F)C(F)(F)C(F)(F)C(F)(F)F | inactive | –
FC(F)(F)C(F)(F)C(F)(F)C(F)(F)C(F)(F)CCI | inactive | –
O=C(O)C(F)(F)C(F)(F)C(F)(F)C(F)(F)C(F)(F)C(F)(F)C(F)(F)C(F)(F)Cl | inactive | –
FC(F)(F)C(F)(F)C(F)(F)C(F)(F)C(F)(F)C(F)(F)C(F)(F)C(F)(F)F | inactive | –
OCC(F)(F)C(F)(F)C(F)(F)C(F)F | inactive | –
FC(F)(F)C(F)(F)C(F)(F)C(F)(F)CCI | inactive | –
FC(F)(F)C(F)(F)C(F)(F)C(F)(F)C(F)(F)C(F)(F)C(F)(F)C(F)(F)CCS | inactive | –
FC(F)(F)C(F)(F)C(F)(F)C(F)(F)C(F)(F)C(F)(F)CC1CO1 (stereo not given) | inactive | –
O=C(O)C(F)(OC(F)(F)C(F)(OC(F)(F)C(F)(OC(F)(F)C(F)(F)C(F)(F)F)C(F)(F)F)C(F)(F)F)C(F)(F)F (stereo not given) | inactive | –
FC(F)(Br)C(F)(F)C(F)(F)C(F)(F)C(F)(F)C(F)(F)Br | inactive | –
O=C(O)C(F)(OC(F)(F)C(F)(OC(F)(F)C(F)(F)C(F)(F)F)C(F)(F)F)C(F)(F)F (stereo not given) | inactive | –
O=C(O)C(F)(F)C(F)(F)C(F)(F)C(F)(F)F | inactive | –
N=C(N)C(F)(F)C(F)(F)C(F)(F)C(F)(F)C(F)(F)C(F)(F)C(F)(F)F | inactive | –
CC(C)(C)C(=O)CC(=O)C(F)(F)C(F)(F)C(F)(F)F | inactive | –
C=CC(=O)OCC(F)(F)C(F)(F)C(F)(F)C(F)(F)COC(=O)C=C | inactive | –
O=C(O)C(F)(F)C(F)(F)C(F)F | inactive | –
Cc1ccc(S(=O)(=O)OCC(F)(F)C(F)(F)C(F)(F)C(F)(F)C(F)(F)C(F)F)cc1 | inactive | –
O=C(Cl)C(F)(F)C(F)(F)C(F)(F)C(F)(F)C(F)(F)C(F)(F)C(F)(F)C(F)(F)F | inactive | –
FC(F)(I)C(F)(F)C(F)(F)C(F)(F)I | – | 80.4 µM (active)
FC(F)(F)C(F)(F)C(F)(F)C(F)(F)C(F)(F)C(F)(F)CCS | inactive | –
